Legend:
Assay in all cases: relative growth (AUC of 72 h growth curve relative to DMSO control, dAUC) (ratio); higher = more growth (less inhibition), active = hit call of the paper
Settings in all cases: 20 µM;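 active = growth AUC significantly below the DMSO wells by Dunnett test; inactive = the rest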
[1] = tested on: Prolinoborus 1 (Prolinoborus fasciculus)
Method in brief: (§1)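 Cultures grown to carrying capacity in Luria–Bertani medium, drawn from Icelandic stream sediment and Silwood Park soil isolates and whole sediment communities, were diluted 1:100 into 96-well plates with each chemical at 20 µM (1% DMSO) and read at A600 hourly for 72 h. The spline-integrated area under the growth curve, divided by the mean of the DMSO controls, is reported as relative growth (dAUC). Values are means of three biological replicates.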

[2] = tested on: Pseudomonas 1 (Pseudomonas baetica)
Method in brief: as §1

[3] = tested on: Pseudomonas 2 (Pseudomonas vancouverensis)
Method in brief: as §1

[4] = tested on: Pseudomonas 3 (Pseudomonas mandelii)
Method in brief: as §1

[5] = tested on: Pseudomonas 4 (Pseudomonas peli)
Method in brief: as §1

[6] = tested on: Pseudomonas 5 (Pseudomonas baetica)
Method in brief: as §1

[7] = tested on: Pseudomonas 6 (Pseudomonas sp.)
Method in brief: as §1

[8] = tested on: Rhizobium 1 (Rhizobium herbae)
Method in brief: as §1

[9] = tested on: Serratia 1 (Serratia sp. 2015-2462-01)
Method in brief: as §1

[10] = tested on: Sphingomonas 2 (Sphingomonas sp.)
Method in brief: as §1

Measured: relative growth

CC1=NNC(=O)N(/N=C/c2cccnc2)C1
inactive: [1] 1.05 | [2] 0.636 | [3] 1.03 | [4] 0.986 | [5] 0.986 | [6] 0.971 | [7] 0.931 | [8] 1.03 | [9] 0.937 | [10] 1.03

CNC(=O)/C=C(\C)OP(=O)(OC)OC
inactive: [1] 0.971 | [2] 1.05 | [3] 0.988 | [4] 1.03 | [5] 0.964 | [6] 0.96 | [7] 0.989 | [8] 1.09 | [9] 0.937 | [10] 0.926

CS(=O)(=O)NC(=O)c1cc(Oc2ccc(C(F)(F)F)cc2Cl)ccc1[N+](=O)[O-]
inactive: [1] 1.01 | [2] 1.01 | [3] 1 | [4] 1 | [5] 0.996 | [6] 1.04 | [7] 1.07 | [8] 0.917 | [9] 1.02 | [10] 1.02

CC1COC(Cn2cncn2)(c2ccc(Oc3ccc(Cl)cc3)cc2Cl)O1 (stereo not given)
inactive: [1] 1.04 | [2] 1.06 | [3] 0.99 | [4] 1.06 | [5] 1.01 | [6] 1.03 | [7] 1.08 | [8] 0.952 | [9] 1.01 | [10] 1.06

CC1(C)C(C=C(Cl)Cl)C1C(=O)OCc1cccc(Oc2ccccc2)c1 (stereo not given)
inactive: [1] 0.985 | [2] 1.13 | [3] 0.97 | [4] 1 | [5] 0.979 | [6] 1.05 | [7] 1.13 | [8] 0.958 | [9] 0.964 | [10] 1.02

CC(C)NC(=O)N1CC(=O)N(c2cc(Cl)cc(Cl)c2)C1=O
inactive: [1] 0.949 | [2] 0.913 | [3] 0.94 | [4] 0.906 | [5] 0.923 | [6] 0.954 | [7] 0.864 | [8] 1.03 | [9] 0.982 | [10] 0.971

CCc1cccc(C)c1N(C(=O)CCl)[C@@H](C)COC
inactive: [1] 1.01 | [2] 1.09 | [3] 0.996 | [4] 1 | [5] 0.993 | [6] 1.03 | [7] 1.13 | [8] 0.952 | [9] 0.985 | [10] 0.791

Cc1cc(C(F)(C(F)(F)F)C(F)(F)F)ccc1NC(=O)c1cccc(I)c1C(=O)NC(C)(C)CS(C)(=O)=O
active: [3] 0.842 | [10] 0.654
1.19: [9]
inactive: [1] 0.933 | [2] 0.728 | [4] 0.883 | [5] 1.13 | [6] 0.92 | [7] 0.776 | [8] 0.937

CC1(C)[C@H](C(=O)O[C@H](C#N)c2cccc(Oc3ccccc3)c2)[C@@H]1C=C(Br)Br
inactive: [1] 1.01 | [2] 1.04 | [3] 1.03 | [4] 1.03 | [5] 1.01 | [6] 1.06 | [7] 1.14 | [8] 1.23 | [9] 1 | [10] 1.12

CC1(C)C(C(=O)OC(C#N)c2cccc(Oc3ccccc3)c2)C1(C)C (stereo not given)
inactive: [1] 0.893 | [2] 1.08 | [3] 1 | [4] 1.04 | [5] 0.948 | [6] 1.01 | [7] 1.01 | [8] 1.05 | [9] 1 | [10] 0.98

CC(Oc1ccc(Oc2ncc(C(F)(F)F)cc2Cl)cc1)C(=O)O (stereo not given)
inactive: [1] 0.983 | [2] 1.1 | [3] 1.04 | [4] 1.05 | [5] 1 | [6] 1.03 | [7] 1.17 | [8] 1.11 | [9] 0.972 | [10] 1.08

CCOc1ccc(C(C)(C)COCc2cccc(Oc3ccccc3)c2)cc1
inactive: [1] 0.909 | [2] 1.14 | [3] 0.998 | [4] 1.02 | [5] 0.914 | [6] 0.991 | [7] 1.02 | [8] 0.851 | [9] 0.956 | [10] 0.967

Cc1nc(N(C)C)nc(OC(=O)N(C)C)c1C
inactive: [1] 0.948 | [2] 1 | [3] 0.96 | [4] 0.978 | [5] 0.949 | [6] 0.991 | [7] 1.02 | [8] 1.22 | [9] 0.992 | [10] 0.968

CC(COc1ccc(Oc2ccccc2)cc1)Oc1ccccn1 (stereo not given)
inactive: [1] 1.03 | [2] 1.02 | [3] 1 | [4] 1.01 | [5] 1.05 | [6] 1.01 | [7] 1.08 | [8] 0.97 | [9] 0.987 | [10] 1.14

CC(C)(C)c1ccc(CSc2cnn(C(C)(C)C)c(=O)c2Cl)cc1
inactive: [1] 0.998 | [2] 1 | [3] 1.01 | [4] 1.02 | [5] 1.02 | [6] 1.01 | [7] 1.13 | [8] 1.04 | [9] 1.06 | [10] 0.802

OC(Cc1ccccc1Cl)(Cn1nc[nH]c1=S)C1(Cl)CC1 (stereo not given)
inactive: [1] 1.02 | [2] 1.02 | [3] 0.995 | [4] 1.01 | [5] 1 | [6] 0.995 | [7] 0.982 | [8] 1.07 | [9] 1.05 | [10] 0.981

CCCCCCCCCCCCNC(=N)N
active: [1] 0.00813 | [5] 0.847 | [8] 0.00569 | [9] 0.00141 | [10] 0.00501
inactive: [2] 1.05 | [3] 0.94 | [4] 0.902 | [6] 0.904 | [7] 0.922

N#CCNC(=O)c1cnccc1C(F)(F)F
inactive: [1] 1.03 | [2] 1.05 | [3] 0.996 | [4] 0.97 | [5] 0.996 | [6] 1.01 | [7] 1.07 | [8] 0.857 | [9] 0.947 | [10] 1.08

CO/C=C(/C(=O)OC)c1ccccc1Oc1cc(Oc2ccccc2C#N)ncn1
inactive: [1] 0.973 | [2] 1.07 | [3] 1.02 | [4] 1.06 | [5] 1.03 | [6] 1.03 | [7] 1.08 | [8] 0.967 | [9] 0.967 | [10] 1.09

CCOC(=O)CC(SP(=S)(OC)OC)C(=O)OCC (stereo not given)
inactive: [1] 1.01 | [2] 1.03 | [3] 1.05 | [4] 1.05 | [5] 1.04 | [6] 0.994 | [7] 1.09 | [8] 0.984 | [9] 1.01 | [10] 1.15

COC(=O)N(C(=O)N1CO[C@@]2(C(=O)OC)Cc3cc(Cl)ccc3C2=N1)c1ccc(OC(F)(F)F)cc1
inactive: [1] 1 | [2] 1.02 | [3] 0.991 | [4] 1.04 | [5] 1.01 | [6] 0.965 | [7] 0.966 | [8] 1 | [9] 0.967 | [10] 0.861

COP(=S)(OC)Oc1ccc(SC)c(C)c1
inactive: [1] 0.975 | [2] 0.988 | [3] 0.973 | [4] 1.01 | [5] 0.957 | [6] 1.01 | [7] 1.01 | [8] 0.937 | [9] 0.998 | [10] 0.974

O=C(Nc1ccccc1-c1ccc(Cl)cc1)c1cccnc1Cl
inactive: [1] 0.978 | [2] 0.948 | [3] 0.972 | [4] 1 | [5] 0.986 | [6] 0.998 | [7] 0.959 | [8] 0.665 | [9] 0.971 | [10] 0.958

COC(=O)N(OC)c1ccccc1COc1ccn(-c2ccc(Cl)cc2)n1
inactive: [1] 1.01 | [2] 1.13 | [3] 1.04 | [4] 1.03 | [5] 1 | [6] 1.02 | [7] 1.15 | [8] 0.863 | [9] 0.984 | [10] 1.05

C#CCOc1ccc(CCNC(=O)C(OCC#C)c2ccc(Cl)cc2)cc1OC (stereo not given)
inactive: [1] 0.958 | [2] 0.979 | [3] 0.988 | [4] 1.02 | [5] 0.992 | [6] 0.985 | [7] 1.07 | [8] 1.06 | [9] 0.968 | [10] 1.13

CO/N=C(/C(=O)OC)c1ccccc1CO/N=C(\C)c1cccc(C(F)(F)F)c1
inactive: [1] 0.953 | [2] 1.13 | [3] 1 | [4] 1.04 | [5] 0.949 | [6] 0.978 | [7] 1.03 | [8] 0.921 | [9] 0.952 | [10] 1.1

COCc1cnc(C2=NC(C)(C(C)C)C(=O)N2)c(C(=O)O)c1 (stereo not given)
inactive: [1] 1.08 | [2] 0.958 | [3] 0.98 | [4] 0.992 | [5] 0.974 | [6] 0.972 | [7] 1.01 | [8] 0.972 | [9] 1.03 | [10] 0.982

O=C1C2CC=CCC2C(=O)N1SC(Cl)(Cl)Cl (stereo not given)
active: [1] 0.598 | [2] 0.601 | [5] 0.796 | [8] 0.519 | [9] 0.813 | [10] 0.398
inactive: [3] 0.983 | [4] 0.941 | [6] 0.954 | [7] 0.879
